Experimental data reported in PubChem BioAssay (NCATS).
Results filed as inconclusive are left out. Active and inactive are the calls of the source. Unless noted, calls come from the whole dose curve; as a rule, active = well fitted curve in the direction sought with a large enough effect; inconclusive = small, poorly fitted or top-dose-only effect, or another doubt; inactive = no such curve, though single readings can be large; an effect the other way counts as inactive or inconclusive.

Experiments:
[1] = target: Guanidinoacetate N-methyltransferase (Homo sapiens) (UniProt Q14353); experiment: Confirmatory Screen for Target Class Profiling of Small Molecule Inhibitors of Methyltransferases (AID 1745852; calls by dose curve; for activity change, negative = inhibition: % is set by controls: 0 for no effect and ±100 for the full control effect); settings: MTase-Glo luminescence, SAH detection, recombinant enzyme; at 57.3 µM (top of the series)
[2] = target: Nicotinamide N-methyltransferase (Homo sapiens) (UniProt P40261); experiment: as above; settings: MTase-Glo luminescence, SAH detection, recombinant enzyme; measured here: NNMT max response; stronger effect = lower value
[3] = target: Phenylethanolamine N-methyltransferase (Homo sapiens) (UniProt P11086); experiment: as above; settings: MTase-Glo luminescence, SAH detection, recombinant enzyme; measured here: PNMT max response; stronger effect = lower value
[4] = target: Metallo-beta-lactamase type 2 (Klebsiella pneumoniae) (UniProt C7C422); experiment: qHTS to identify inhibitors of the New Delhi Metallo-beta-lactamase (NDM): assay validation screen against the NCATS LOPAC Collection (AID 1794843);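 note: nitrocefin turnover by NDM-1 measured as 485 nm absorbance at plateau; % is set by controls: 0 for no effect and ±100 for the full control effect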
Procedure, shortened: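 Nitrocefin hydrolysis (50 uM substrate stock) by NDM-1, 2 nM final, was followed by 485 nm absorbance after compound preincubation; buffer was 50 mM HEPES pH 7.0, 1 uM ZnSO4, 0.01% Tween20.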

[5] = target: Glutathione peroxidase 1 (Homo sapiens) (UniProt P07203); experiment: Primary qHTS Assay for Inhibitors of Recombinant Selenoprotein Glutathione Peroxidase 1 (GPX1) (AID 1845191); note: nearly all actives have a fitted effect of over 65% in size; for activity, negative = inhibition: % is set by controls: 0 for no effect and ±100 for the full control effect
Procedure, shortened: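 NADPH consumption tracked by fluorescence at 340/450 nm between t=0 and t=15 min, room temperature. Final mix: 10 nM GPX1, 100 nM glutathione reductase, 1 mM GSH, 0.5 mM NADPH, 0.5 mM cumene hydroperoxide, 0.01% BSA; 30 min compound–enzyme preincubation.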

[6] = target: Phospholipid hydroperoxide glutathione peroxidase GPX4 (Homo sapiens) (UniProt P36969); experiment: Primary qHTS Assay for Inhibitors of Recombinant Selenoprotein Glutathione Peroxidase 4 (GPX4) (AID 1845192); settings: outcome: dose series up to 50 µM unless noted; note: nearly all actives have a fitted effect of over 65% in size
Procedure, shortened: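 NADPH consumption followed by fluorescence at 340/450 nm, t=0 and after 15 min at room temperature. Reaction started with cumene hydroperoxide (0.5 mM final) after 30 min compound–GPX4 preincubation; final 200 nM GPX4, 100 nM GR, 1 mM GSH, 0.5 mM NADPH.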

[7] = qHTS profiling for inhibitors of Plasmodium falciparum proliferation (AID 504749); note: nearly all actives have a fitted effect of over 60% in size; note: potency is the fitted concentration of half-maximal effect;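 for activity, negative = inhibition: 0% = DMSO vehicle and full inhibition = artemisinin control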; settings: P. falciparum in erythrocytes, SYBR Green DNA, 72 h
Procedure, shortened: (§1)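 In a 72 h erythrocytic culture (37 C, humidified, 5% CO2) at 2.5% hematocrit and 0.3% starting parasitemia, compounds were tested; SYBR Green I in detergent lysis buffer stained parasite DNA overnight.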

3D7 = experiment: as above; settings: P. falciparum in erythrocytes, SYBR Green DNA, 72 h; series mostly up to 28.7 µM
Procedure, shortened: as §1

7G8 = experiment: as above; settings: P. falciparum in erythrocytes, SYBR Green DNA, 72 h; series mostly up to 28.7 µM
Procedure, shortened: as §1

AA1029 = experiment: as above; settings: P. falciparum in erythrocytes, SYBR Green DNA, 72 h; series mostly up to 28.7 µM
Procedure, shortened: as §1

AS120 = experiment: as above; settings: P. falciparum in erythrocytes, SYBR Green DNA, 72 h; series mostly up to 28.7 µM
Procedure, shortened: as §1

ATS189 = experiment: as above; settings: P. falciparum in erythrocytes, SYBR Green DNA, 72 h; series mostly up to 28.7 µM
Procedure, shortened: as §1

ATS95 = experiment: as above; settings: P. falciparum in erythrocytes, SYBR Green DNA, 72 h; series mostly up to 28.7 µM
Procedure, shortened: as §1

C2A = experiment: as above; settings: P. falciparum in erythrocytes, SYBR Green DNA, 72 h; series mostly up to 28.7 µM
Procedure, shortened: as §1

[8] = NCATS anti-infectives library activity on HEK293 viability as a counter-qHTS vs the C. elegans viability qHTS (AID 1745854); note: % is set by controls: 0 for no effect and ±100 for the full control effect
Procedure, shortened: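 CellTiter-Glo luminescence, read on a CCD imager, scored viability of HEK293 cells after 24 hr compound exposure at 37C. Library tested in several concentrations, 1:5 steps, up to 41.7 uM; digitonin served as control.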

[9] = at 28.7 µM (top of the series), parasite line A
[10] = at 28.7 µM (top of the series), parasite line B
[11] = at 12.8 µM (top of the series), parasite line A
[12] = at 12.8 µM (top of the series), parasite line B

Chain of Nicotinamide N-methyltransferase (Homo sapiens) (P40261 whole entry, looked up): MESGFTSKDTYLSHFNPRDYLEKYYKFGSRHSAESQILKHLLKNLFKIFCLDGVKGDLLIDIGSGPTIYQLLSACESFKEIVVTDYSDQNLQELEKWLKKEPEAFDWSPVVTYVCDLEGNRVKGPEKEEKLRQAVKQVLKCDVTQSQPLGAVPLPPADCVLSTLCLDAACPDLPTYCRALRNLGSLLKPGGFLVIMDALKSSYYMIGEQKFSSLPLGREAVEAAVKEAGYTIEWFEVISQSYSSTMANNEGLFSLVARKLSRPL
Chain of Phenylethanolamine N-methyltransferase (Homo sapiens) (P11086 whole entry, looked up): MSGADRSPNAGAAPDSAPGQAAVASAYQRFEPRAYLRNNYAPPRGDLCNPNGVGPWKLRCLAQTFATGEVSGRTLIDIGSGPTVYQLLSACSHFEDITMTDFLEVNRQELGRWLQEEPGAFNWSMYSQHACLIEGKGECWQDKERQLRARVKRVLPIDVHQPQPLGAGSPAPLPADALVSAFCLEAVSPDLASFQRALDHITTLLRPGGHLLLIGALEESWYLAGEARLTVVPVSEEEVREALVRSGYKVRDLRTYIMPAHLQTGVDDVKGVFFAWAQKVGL
Chain of Glutathione peroxidase 1 (Homo sapiens) (P07203 whole entry, looked up): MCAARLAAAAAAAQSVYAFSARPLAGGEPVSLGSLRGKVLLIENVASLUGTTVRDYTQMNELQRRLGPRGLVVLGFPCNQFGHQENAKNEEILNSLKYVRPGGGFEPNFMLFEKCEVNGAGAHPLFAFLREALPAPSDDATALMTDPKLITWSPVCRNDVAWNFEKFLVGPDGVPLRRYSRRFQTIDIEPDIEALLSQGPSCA
Chain of Metallo-beta-lactamase type 2 (Klebsiella pneumoniae) (C7C422 whole entry, looked up): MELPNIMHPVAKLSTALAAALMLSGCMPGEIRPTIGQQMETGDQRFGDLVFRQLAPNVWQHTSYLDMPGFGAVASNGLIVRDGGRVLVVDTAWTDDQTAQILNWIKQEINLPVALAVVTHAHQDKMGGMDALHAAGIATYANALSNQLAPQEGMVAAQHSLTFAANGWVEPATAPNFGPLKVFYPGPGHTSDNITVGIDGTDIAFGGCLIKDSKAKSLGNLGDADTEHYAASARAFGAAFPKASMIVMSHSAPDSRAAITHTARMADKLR
Chain of Phospholipid hydroperoxide glutathione peroxidase GPX4 (Homo sapiens) (P36969 whole entry, looked up): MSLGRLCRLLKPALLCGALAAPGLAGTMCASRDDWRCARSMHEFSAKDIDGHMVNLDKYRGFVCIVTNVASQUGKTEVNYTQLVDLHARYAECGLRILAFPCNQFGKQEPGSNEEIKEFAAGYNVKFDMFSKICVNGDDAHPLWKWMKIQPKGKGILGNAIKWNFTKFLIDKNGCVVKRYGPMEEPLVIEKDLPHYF

CCCN(CCC)CCc1cccc2c1CC(=O)N2
4.72%: activity [3]
6.02%: activity change, negative = inhibition [1]
1.36%: activity [2]
inactive: Potency [4] | Potency [5] | outcome [6] | activity, negative = inhibition [7, 9] -9.53% | activity, negative = inhibition [7, 10] -8.71% | Potency (3D7) | Potency (7G8) | Potency (AA1029) | Potency (AS120) | Potency (ATS189) | Potency (ATS95) | Potency (C2A)

CN(C)CCCN1c2ccccc2Sc2ccc(C(F)(F)F)cc21
active: Potency (7G8) 5.01 µM
inactive: outcome [8] | Potency [4] | Potency [5] | outcome [6] | Potency (ATS95) | Potency (C2A)

CC(=O)Nc1nnc(S(N)(=O)=O)s1
inactive: outcome [8] | Potency [4] | Potency [5] | activity, negative = inhibition [7, 9] -9.91% | activity, negative = inhibition [7, 10] 6.59% | Potency (3D7) | Potency (7G8) | Potency (AA1029) | Potency (AS120) | Potency (ATS189) | Potency (ATS95) | Potency (C2A)

N[C@@H](COP(=O)(O)O)C(=O)O
inactive: Potency [4] | Potency [5]

CN(C)[C@@H]1C(=O)C(C(N)=O)=C(O)[C@@]2(O)C(=O)C3=C(O)c4c(O)ccc(Cl)c4[C@@H](O)[C@H]3C[C@@H]12
8.05%: activity change, negative = inhibition [1]
-3.56%: activity [2]
inactive: Potency [4] | Potency [5] | outcome [6]
2.12%: activity [3]

C[C@@H](O)[C@H]1C(=O)N2C(C(=O)O)=C(SCCN=CN)C[C@H]12
inactive: Potency [4] | Potency [5] | outcome [6]

CN1C[C@H](C(=O)N[C@]2(C)O[C@@]3(O)[C@@H]4CCCN4C(=O)[C@H](Cc4ccccc4)N3C2=O)C[C@@H]2c3cccc4[nH]cc(c34)C[C@H]21
inactive: Potency [4] | Potency [5] | outcome [6]

CCC(=O)c1ccc2c(c1)N(CCCN(C)C)c1ccccc1S2
inactive: Potency [4] | activity, negative = inhibition [7, 9] -23.2% | activity, negative = inhibition [7, 10] -3.51% | Potency (3D7)
4.3%: activity change, negative = inhibition [1]
-51.8%: activity [2]
-2.93%: activity [3]

CNCCCN1c2ccccc2CCc2ccccc21
inactive: outcome [8] | Potency [4] | Potency [5]

COc1cc(Cc2cnc(N)nc2N)cc(OC)c1OC
inactive: outcome [8] | Potency [4] | Potency [5] | outcome [6]

CC(=O)OC(C)C[N+](C)(C)C (centres undefined)
inactive: Potency [4] | Potency [5] | outcome [6]

CC(=O)Oc1cc(C(C)C)c(OCCN(C)C)cc1C
inactive: Potency [4] | Potency [5] | outcome [6] | activity, negative = inhibition [7, 11] 4.04% | activity, negative = inhibition [7, 12] -3.15% | Potency (3D7) | Potency (7G8) | Potency (AA1029) | Potency (AS120) | Potency (ATS189) | Potency (ATS95) | Potency (C2A)

CCOC(=O)c1cnc2c(cnn2CC)c1NN=C(C)C
active: Potency (7G8) 11.2 µM
inactive: Potency [4] | Potency [5] | outcome [6] | activity, negative = inhibition [7, 9] 15.4% | activity, negative = inhibition [7, 10] -4.13% | Potency (3D7) | Potency (AA1029) | Potency (AS120) | Potency (ATS189) | Potency (ATS95) | Potency (C2A)

COCC(=O)O[C@]1(CCN(C)CCCc2nc3ccccc3[nH]2)CCc2cc(F)ccc2[C@@H]1C(C)C
inactive: Potency [4] | Potency [5] | outcome [6]
active: Potency ([7]; parasite line A) 3.55 µM | Potency ([7]; parasite line B) 5.01 µM | Potency (3D7) 7.94 µM | Potency (7G8) 1.12 µM | Potency (AA1029) 0.794 µM | Potency (AS120) 1.26 µM | Potency (ATS189) 3.98 µM | Potency (ATS95) 1.26 µM | Potency (C2A) 0.562 µM

O=C(O)CCCCCCCC(=O)O
inactive: Potency [4] | Potency [5] | outcome [6] | activity, negative = inhibition [7, 9] 9.73% | activity, negative = inhibition [7, 10] 11.2% | Potency (3D7) | Potency (7G8) | Potency (AA1029) | Potency (AS120) | Potency (ATS189) | Potency (ATS95) | Potency (C2A)

OCCN1CCN(CC/C=C2/c3ccccc3Sc3ccc(C(F)(F)F)cc32)CC1
active: Potency ([7]; parasite line A) 8.91 µM | Potency ([7]; parasite line B) 11.2 µM | Potency (3D7) 12.6 µM | Potency (7G8) 3.16 µM | Potency (AA1029) 8.91 µM | Potency (AS120) 11.2 µM | Potency (ATS189) 7.94 µM
inactive: Potency [4] | Potency [5] | outcome [6]

CCN(CC)CCNC(=O)c1ccc(NC(C)=O)cc1
inactive: Potency [4] | Potency [5] | outcome [6] | activity, negative = inhibition [7, 9] 9.9% | activity, negative = inhibition [7, 10] 23.7% | Potency (3D7) | Potency (7G8) | Potency (AA1029) | Potency (AS120) | Potency (ATS189) | Potency (ATS95) | Potency (C2A)

CCN(CC)CCNC(=O)c1cc(S(C)(=O)=O)ccc1OC
inactive: Potency [4] | Potency [5] | outcome [6] | activity, negative = inhibition [7, 11] 11.8% | activity, negative = inhibition [7, 12] 10.3% | Potency (3D7) | Potency (7G8) | Potency (AA1029) | Potency (AS120) | Potency (ATS189) | Potency (ATS95) | Potency (C2A)

C[N+](C)(C)CCOC(N)=O
inactive: Potency [4] | Potency [5] | outcome [6] | activity, negative = inhibition [7, 9] 16.8% | activity, negative = inhibition [7, 10] 9.29% | Potency (3D7) | Potency (7G8) | Potency (AA1029) | Potency (AS120) | Potency (ATS189) | Potency (ATS95) | Potency (C2A)

NCCCNCCSP(=O)(O)O
inactive: Potency [4] | Potency [5] | outcome [6] | activity, negative = inhibition [7, 9] 8.13% | activity, negative = inhibition [7, 10] 13.6% | Potency (3D7) | Potency (7G8) | Potency (AA1029) | Potency (AS120) | Potency (ATS189) | Potency (ATS95) | Potency (C2A)

CCOC(=O)C1=C(C)NC(C)=C(C(=O)OC)C1c1cccc(Cl)c1Cl (centres undefined)
inactive: Potency [4] | Potency [5] | outcome [6] | activity, negative = inhibition [7, 9] -7.27% | activity, negative = inhibition [7, 10] -5.02% | Potency (3D7) | Potency (AA1029) | Potency (AS120) | Potency (ATS189) | Potency (ATS95) | Potency (C2A)

CCCOc1ccccc1-c1nc2n[nH]nc2c(=O)[nH]1
inactive: Potency [4] | Potency [5] | outcome [6] | activity, negative = inhibition [7, 9] -3.13% | activity, negative = inhibition [7, 10] 3.38% | Potency (3D7) | Potency (7G8) | Potency (AA1029) | Potency (AS120) | Potency (ATS189) | Potency (ATS95) | Potency (C2A)
